# PubChem BioAssay (EPA / NIEHS)
# The source made the active and inactive calls. How the source made its calls: active means hit-call score of the fitted dose curve at least 0.9, where 1 is the maximum; inactive means score below 0.9.
# Assay: CCTE_Padilla_ZF_Score.General: CCTE's 144 Hour Post-fertilization zebrafish Assay Score for General Malformation, Padilla Lab (AID 2284411)
# Method in brief: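 Wild-type zebrafish embryos were plated singly at 6-8 hpf in 10% Hanks' and exposed in sealed wells at 26C until rinsed on 5 dpf. At 6 dpf two blinded assessors scored mortality, hatching and malformations by stereomicroscopy; gain-of-signal versus DMSO.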
Compound,outcome,AC50
C[Si](Cl)(Cl)CCC(F)(F)C(F)(F)C(F)(F)C(F)(F)C(F)(F)C(F)(F)F,inactive,
NC(=O)C(F)(F)C(F)(F)C(F)(F)C(F)(F)C(N)=O,inactive,
NCC(F)(F)C(F)(F)C(F)(F)C(F)(F)C(F)(F)C(F)(F)C(F)(F)C(F)(F)F,inactive,
O=S(=O)(O)CCC(F)(F)C(F)(F)C(F)(F)C(F)(F)C(F)(F)C(F)(F)C(F)(F)C(F)(F)F,inactive,
OCC(F)(F)C(F)(F)C(F)(F)CO,inactive,
CN(C(=O)C(F)(F)C(F)(F)C(F)(F)F)[Si](C)(C)C,inactive,
Nc1cc([N+](=O)[O-])cc(Cl)c1O,inactive,
COC(F)(C(F)F)C(F)(F)F (stereo not given),inactive,
O=C(F)C1(F)C(F)(F)C(F)(F)C(F)(F)C(F)(F)C1(F)F,inactive,
O=S(=O)(O)CCC(F)(F)C(F)(F)C(F)(F)C(F)(F)F,inactive,
c1ccc(C[P+](c2ccccc2)(c2ccccc2)c2ccccc2)cc1,inactive,
NC(=O)C(F)(F)C(F)(F)C(F)(F)F,inactive,
OC(O)C(F)(F)C(F)(F)F,inactive,
CC(C)CCCC(C)CCO (stereo not given),inactive,
OCCCCC(F)(F)C(F)(F)C(F)(F)C(F)(F)F,,21 µM (active)
CN1CN(C)CN(C)C1,inactive,
OCC(O)CC(F)(F)C(F)(F)C(F)(F)C(F)(F)F (stereo not given),inactive,
O=C(O)CCC(F)(F)C(F)(F)C(F)(F)C(F)(F)C(F)(F)C(F)(F)C(F)(F)F,inactive,
OCC(O)CC(F)(F)C(F)(F)C(F)(F)C(F)(F)C(F)(F)C(F)(F)C(F)(F)C(F)(F)F (stereo not given),,11.8 µM (active)
O=C(c1ccccc1)c1ccc(O)cc1O,inactive,
OCCCC(F)(F)C(F)(F)C(F)(F)C(F)(F)C(F)(F)C(F)(F)C(F)(F)C(F)(F)F,inactive,
OCC(F)(F)C(F)(F)C(F)(F)C(F)(F)C(F)(F)C(F)(F)C(F)(F)C(F)(F)CO,,4.17 µM (active)
CCN(CC)c1ccc(C=O)cc1,inactive,

# Assay: CCTE_Padilla_ZF_Score.Tail: CCTE's 144 Hour Post-fertilization zebrafish Assay Score for Tail Malformation, Padilla Lab (AID 2284414)
# Method in brief: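 Wild-type zebrafish embryos, one per well in 200 uL 10% Hanks', dosed at 6-8 hpf, sealed, and kept at 26 C on a 14:10 h light cycle. Chemical was rinsed out at 5 dpf. Blinded brightfield scoring of tail defects followed at 6 dpf.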
row,Compound,outcome
1,C[Si](Cl)(Cl)CCC(F)(F)C(F)(F)C(F)(F)C(F)(F)C(F)(F)C(F)(F)F,inactive
2,NC(=O)C(F)(F)C(F)(F)C(F)(F)C(F)(F)C(N)=O,inactive
3,NCC(F)(F)C(F)(F)C(F)(F)C(F)(F)C(F)(F)C(F)(F)C(F)(F)C(F)(F)F,inactive
4,O=S(=O)(O)CCC(F)(F)C(F)(F)C(F)(F)C(F)(F)C(F)(F)C(F)(F)C(F)(F)C(F)(F)F,inactive
5,OCC(F)(F)C(F)(F)C(F)(F)CO,inactive
6,CN(C(=O)C(F)(F)C(F)(F)C(F)(F)F)[Si](C)(C)C,inactive
7,COC(F)(C(F)F)C(F)(F)F (stereo not given),inactive
8,O=C(F)C1(F)C(F)(F)C(F)(F)C(F)(F)C(F)(F)C1(F)F,inactive
9,O=S(=O)(O)CCC(F)(F)C(F)(F)C(F)(F)C(F)(F)F,inactive
10,NC(=O)C(F)(F)C(F)(F)C(F)(F)F,inactive
11,OC(O)C(F)(F)C(F)(F)F,inactive
12,OCCCCC(F)(F)C(F)(F)C(F)(F)C(F)(F)F,inactive
13,OCC(O)CC(F)(F)C(F)(F)C(F)(F)C(F)(F)F (stereo not given),inactive
14,O=C(O)CCC(F)(F)C(F)(F)C(F)(F)C(F)(F)C(F)(F)C(F)(F)C(F)(F)F,inactive
15,OCC(O)CC(F)(F)C(F)(F)C(F)(F)C(F)(F)C(F)(F)C(F)(F)C(F)(F)C(F)(F)F (stereo not given),inactive
16,OCCCC(F)(F)C(F)(F)C(F)(F)C(F)(F)C(F)(F)C(F)(F)C(F)(F)C(F)(F)F,inactive
17,OCC(F)(F)C(F)(F)C(F)(F)C(F)(F)C(F)(F)C(F)(F)C(F)(F)C(F)(F)CO,inactive
